# In the library only some 1.5% were active in any assay of this set; here they are far more common.
# PLAP activator – activates human placental alkaline phosphatase | P05187 | purified PLAP enzyme, luminescent substrate read-out; hits give high values | activation fold at 20 µM | actives 1.2% (n = 96,000); in the data active = activation fold above about 2
# BAP1 inh – human BAP1 deubiquitinase inhibition; Q92560; recombinant BAP1, Ub-AMC hydrolysis fluorescence kinetic; hits give low values; calls only at 20 µM; actives 0.48% (n = 72,000);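 active = activity remaining at or below 50% of control, provided the compound also passes the data quality filters; inactive = the rest, including low values that fail the filters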;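 note: 100% = DMSO wells rate and 0% = substrate alone blank rate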
# Target sequence (Q92560 whole entry, looked up): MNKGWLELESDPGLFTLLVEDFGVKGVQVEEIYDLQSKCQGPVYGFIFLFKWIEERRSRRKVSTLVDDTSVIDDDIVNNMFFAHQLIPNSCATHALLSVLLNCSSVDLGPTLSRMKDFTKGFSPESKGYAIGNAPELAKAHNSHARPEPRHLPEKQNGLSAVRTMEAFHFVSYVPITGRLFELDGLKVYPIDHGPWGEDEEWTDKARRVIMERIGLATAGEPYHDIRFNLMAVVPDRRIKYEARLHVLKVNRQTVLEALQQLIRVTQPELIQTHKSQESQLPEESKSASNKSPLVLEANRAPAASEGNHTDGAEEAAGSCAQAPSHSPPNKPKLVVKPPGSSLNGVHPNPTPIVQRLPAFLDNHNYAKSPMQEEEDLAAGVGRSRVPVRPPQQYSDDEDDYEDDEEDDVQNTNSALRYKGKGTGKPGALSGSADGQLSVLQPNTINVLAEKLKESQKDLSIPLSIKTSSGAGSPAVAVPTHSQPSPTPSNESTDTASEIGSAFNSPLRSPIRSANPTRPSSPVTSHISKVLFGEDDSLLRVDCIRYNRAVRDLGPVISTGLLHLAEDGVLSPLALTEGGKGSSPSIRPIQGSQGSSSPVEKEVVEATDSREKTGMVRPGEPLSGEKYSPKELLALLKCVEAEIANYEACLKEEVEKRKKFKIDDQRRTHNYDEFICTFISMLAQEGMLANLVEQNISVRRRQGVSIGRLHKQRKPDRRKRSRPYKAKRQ
# sEH inhibitor – inhibitors of human soluble epoxide hydrolase; P34913; recombinant human sEH enzymatic activity assay; inhibition, % at 2 µM; actives 0.34% (n = 91,000); AID 707; in the data active = inhibition above about 80%
# sEH act – activators of human soluble epoxide hydrolase. purified human sEH enzymatic activity, activator screen. actives 0.04% (n = 91,000). P34913. AID 717. activation, % at 2 µM; in the data active = activation above about 37%
# BAP1 inh conf – confirmation of human BAP1 enzyme inhibitors; shares compounds with BAP1 inh; purified BAP1, Ub-ethyl ester hydrolysis, HPLC; hits give low values; % of control activity, % at 20 µM; actives 8% (n = 310); AID 753;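 active = percent of control activity at or below 60%; inconclusive = HPLC trace unusable from injection failure or solvent front hiding peaks; inactive = the rest, plus ubiquitin peak ratio over a set limit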
# Starred values were filed as active, the others as inactive; i = inactive; ? = inconclusive; · = no result given; + = active, no number.
SMILES,PLAP activator,BAP1 inh,sEH inhibitor,sEH act,BAP1 inh conf
Cc1cc2n(n1)C(c1ccc(O)cc1)Nc1ccccc1-2 (stereo unspecified),1,i,-13.3,13.2,·
CCOC(=O)C1=C(C)N=C2SCCC(=O)N2C1c1ccc(Cl)cc1 (stereo unspecified),·,i,·,·,·
Cc1ccc(-c2nc3cccnc3o2)cc1NC(=O)COc1ccc(Cl)cc1C,1.1,+,4.0,-5.1,80.7
Cc1cc(C)nc(NC(=O)CSc2nc3ccccc3o2)n1,1.4,·,-6.1,4.7,·
COc1ccc(OC)c(S(=O)(=O)N2CCC(C(=O)Nc3cc(C)ccc3C)CC2)c1,1.3,·,-7.2,7.3,·
Cc1ccc(OCC(=O)Nc2cc3nn(-c4ccccc4)nc3cc2C)cc1C,·,i,·,·,·
COc1ccc(C2C(C(=O)OCCc3ccccc3)=C(C)NC3=C2C(=O)CCC3)c(OC)c1 (stereo unspecified),·,i,·,·,·
Cc1ccccc1N1CCN(c2ncnc3c2cnn3Cc2ccc(Cl)cc2)CC1,1.2,+,-2.4,0.5,139.8
Cc1cc(NC(=O)c2cn(C3CCCCC3)c(=O)c3c2c2ccccc2n3C)no1,1.7,+,1.8,-0.1,102.5
O=C(O)c1c(-c2ccccc2)c2oc3ccccc3c2[nH]c1=O,1,+,·,·,115.4
Cc1ccc(Cn2ncc3c(N4CCN(Cc5ccc(Cl)cc5)CC4)ncnc32)cc1,0.9,·,2.6,0.7,·
O=C(Nc1nc2c(s1)CCCC2)Oc1ccccc1,1.1,i,-7.0,7.1,·
O=C(Nc1nc(-c2nc3ccccc3s2)cs1)c1ccc(S(=O)(=O)N2CCOCC2)cc1,1,+,-1.4,0.1,109.1
CCOc1cc2[nH]c(=O)n(Cc3cccc(OC)c3)c(=O)c2cc1OCC,0.9,+,4.4,-3.3,103.9
COc1cccc(-c2csc(N3CCN(S(=O)(=O)c4ccc(F)cc4)CC3)n2)c1,1.4,+,·,·,83.7
CCNC(=S)NNC(=O)c1cc(-c2cccc(C)c2)nc2ccccc12,1.9,·,-9.5,10.3,·
COc1ccc(-c2cc3c(=O)n(CC(=O)NC4CCN(Cc5ccccc5)CC4)ncn3n2)cc1,0.8,+,3.1,-3.6,87.0
CCCc1ccc(Oc2cn[nH]c2-c2ccc(O)c(C)c2O)cc1,2.2*,+,·,·,58.8*
CCCc1ccc(Oc2c(-c3ccc(O)c(C)c3O)n[nH]c2C)cc1,1.8,+,·,·,63.6
CCc1nc(N2CCCC(C)C2)c2oc3ccccc3c2n1 (stereo unspecified),1.3,+,4.5,-7.0,92.8
C=CCn1c(SCCCCCC)nc(O)cc1=O,1.1,+,2.0,0.4,83.3
COc1ccc(Cn2nnnc2CN(Cc2cc3ccc(C)cc3[nH]c2=O)C2CCCC2)cc1,0.9,i,-5.1,2.7,·
COC(=O)CP(=O)(c1ccccc1)c1ccccc1,0.9,·,-3.8,3.4,·
CCOC(=O)Cn1nnnc1CN(Cc1ccc(OC)cc1)Cc1cc2cc(CC)ccc2[nH]c1=O,1.5,+,-26.7,24.3,97.3
CCn1c(=O)c2cc(C(=O)N3CCOCC3)sc2c2ccccc21,1.5,+,-10.5,9.7,82.8
SMILES,PLAP activator,BAP1 inh,sEH inhibitor,sEH act,BAP1 inh conf
Cc1cc2n(n1)C(c1ccco1)Nc1ccccc1-2 (stereo unspecified),0.9,+,2.4,-2.3,97.7
COc1ccc([N+](=O)[O-])cc1NC(=O)c1ccc(S(=O)(=O)N2CC(C)CC(C)C2)cc1 (stereo unspecified),·,i,·,·,·
CCCCOc1ccc(C(=O)N2C(=O)C(=O)c3ccccc32)cc1,·,i,·,·,·
CCC(C)C(=O)Nc1nnc(-c2cccs2)s1 (stereo unspecified),1,+,-7.1,7.8,91.6
C=CCn1c(SCCCC)nc(O)cc1=O,0.9,i,·,·,·
CCOC(=O)C1=C(CSc2nc3ccccc3s2)NC(=O)NC1c1ccc(OC)cc1 (stereo unspecified),1.2,·,-2.8,3.6,·
CCOC(=O)c1c(C)n(-c2ccccc2Br)c2c1cc(O)c1ccccc12,·,i,·,·,·
CCC(=O)Nc1ccc(N2CCN(C(=O)c3ccccc3C)CC2)cc1,0.9,i,-1.4,1.5,·
COc1ccc(Oc2c(-c3ccc(O)cc3O)n[nH]c2C)cc1,1.8,i,1.1,-1.6,·
CCN1CCN(Cc2cccc(Oc3ccc(Cl)cc3)c2)CC1,1.7,·,-9.8,10.6,·
COc1ccccc1-c1c(C)nn2c(N3CCCCCC3)cc(C)nc12,1.4,i,0.2,-0.4,·
COc1ccc(CSc2nc3ccccc3[nH]2)cc1,0.9,·,8.2,-5.3,·
CCOC(=O)N1CCC(NC(=O)c2ccc3c(c2)sc2nc(-c4ccccc4)cn23)CC1,1.4,+,-11.9,10.2,101.3
CC12CCC(C(=O)N3CCc4ccccc4C3)(OC1=O)C2(C)C (stereo unspecified),·,i,·,·,·
CCCCOc1ccccc1NC(=O)Cn1c(-c2nonc2N)nc2ccccc21,0.9,+,·,·,82.8
CCOc1ccc2c(c1)sc(=NC(=O)c1c(OC)cccc1OC)n2C,·,i,·,·,·
CSc1nc2c(cnn2-c2ccc(C)c(C)c2)c(=O)[nH]1,1,+,·,·,?
CCC(C)(C)n1nnnc1CN(Cc1cc2cc(OC)ccc2[nH]c1=O)C1CCCC1,1.4,+,-0.1,-1.3,129.7
CCc1ccc(N/C(SCc2cccc(F)c2)=C(/C#N)C(=O)NCc2ccco2)cc1,0.9,+,·,·,111.3
CCOC(=O)c1[nH]c(CSc2nnc(-c3ccc(OC)cc3)o2)c(C(=O)OCC)c1C,1.4,+,-0.7,0.4,138.4
CC(=O)OC1c2c(ccc3ccc(=O)oc23)OC(C)(C)C1OC(=O)CC(C)C (stereo unspecified),1.6,+,-5.3,3.9,99.3
c1coc(-c2nnc3sc(Cc4cccs4)nn23)c1,0.9,i,9.3,-7.8,·
COc1ccccc1-c1c(C)nn2c(N3CCN(c4ccccc4OC)CC3)cc(C)nc12,1.7,+,2.1,1.5,105.1
COc1ccc2c(c1)c1nc(SCC(C)C)n(CCO)c(=O)c1n2C,1,+,8.7,-9.8,117.4
CCC(C)Sc1nc2c(cnn2-c2ccc(C)c(C)c2)c(=O)[nH]1 (stereo unspecified),1.4,i,-4.8,4.6,·
SMILES,PLAP activator,BAP1 inh,sEH inhibitor,sEH act,BAP1 inh conf
O=c1[nH]cnc2c1oc1ccccc12,1,i,-4.2,4.9,·
CC1(C)CC(=O)c2cc(C(=O)NC3CCSC3=O)c(=O)n(-c3ccccc3)c2C1 (stereo unspecified),1.6,+,5.8,-6.8,73.7
Cc1cccc(N2C(=O)c3ccc(NC(=O)c4ccc(Br)cc4)cc3C2=O)c1,·,i,·,·,·
Cc1cccc(NC(=O)c2sc3nc4c(c(-c5cccs5)c3c2N)CN(C)CC4)c1,1.7,·,-5.1,7.2,·
Cc1ccc(Cl)cc1N1CCN(C(c2ccc(C#N)cc2)c2nnnn2C2CCCC2)CC1 (stereo unspecified),1.4,+,1.8,-0.6,68.0
O=C1c2[nH]nc(-c3ccccc3O)c2C(c2cccc(Cl)c2)N1Cc1ccco1 (stereo unspecified),1.2,i,·,·,·
COc1cc(OC)nc(NC(=O)CSc2nc3ccccc3o2)n1,0.9,+,-6.4,6.7,84.4
Cc1ccc(S(=O)(=O)Nc2ccccc2C(=O)Nc2ccccc2C(=O)Nc2ccccc2)cc1,·,i,·,·,·

# Bioassay records from PubChem BioAssay.
